Here are results for 2 molecules from PubChem BioAssay.

For part of these data: Measured potencies and affinities stand elsewhere. Some of the results follow. Activity calls are given as the source filed them.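 The calls were made as follows, unless noted: active = GFP response above 150% of the DMSO level; inconclusive = fewer than 70 events counted for a yeast strain; inactive = the rest.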

The target in assay [1] is Cell division control protein 42 homolog (Homo sapiens) (UniProt P60953). Description: activated mutant Cdc42 GTP-binding inhibitors, dose response, biochemical, multiplex bead flow cytometry, Bodipy-FL-GTP (AID 1333;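 active = fitted half-maximal concentration within the tested dose range, moderate curve steepness, a statistically real signal drop, and little compound fluorescence or tag-binding interference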). For orientation: Flow cytometry measures light scatter and fluorescence of single cells or particles in a stream.
Cell division control protein 42 homolog (Homo sapiens), sequence (P60953 whole entry, looked up): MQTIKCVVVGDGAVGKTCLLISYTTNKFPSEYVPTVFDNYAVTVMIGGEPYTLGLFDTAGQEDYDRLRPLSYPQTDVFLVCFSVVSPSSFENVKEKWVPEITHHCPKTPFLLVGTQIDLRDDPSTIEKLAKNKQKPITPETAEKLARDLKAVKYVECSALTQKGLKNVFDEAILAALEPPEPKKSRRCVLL
The target is the same in assay [2]. Nature of the assay: wildtype Cdc42 GTP-binding inhibitors, dose response, biochemical, multiplex bead flow cytometry, Bodipy-FL-GTP (AID 1334;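 active = fitted half-maximal concentration within the tested range, moderate curve steepness, significant signal drop, and little compound fluorescence or bead-linkage interference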). Particulars: bead-based flow cytometry, Bodipy-FL-GTP binding to GST-Cdc42; at 100 µM (top of the series) unless noted.
Assay [3] deals with GTPase HRas (Homo sapiens) (UniProt P01112). Nature of the assay: inhibitors of GTP binding to wildtype Ras, dose response, biochemical, multiplex bead flow cytometry (AID 1335;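 active = fitted half-maximal concentration within 10 nM to 100 µM, steepness 0.5 to 2, significant signal drop, low assay interference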). The conditions noted are these: bead-based flow cytometry, Bodipy-GTP binding to GST-Ras; at 100 µM (top of the series) unless noted.
GTPase HRas (Homo sapiens), sequence (P01112 whole entry, looked up): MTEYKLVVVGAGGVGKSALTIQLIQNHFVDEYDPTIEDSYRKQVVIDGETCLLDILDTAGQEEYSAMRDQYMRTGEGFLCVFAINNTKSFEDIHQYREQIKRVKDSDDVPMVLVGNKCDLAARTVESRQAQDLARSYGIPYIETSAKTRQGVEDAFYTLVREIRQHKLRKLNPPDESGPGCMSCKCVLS
Assay [4] concerns Ras-related protein Rab-7a (dog), GTP binding. Description: Rab7 GTP binding inhibitors, potency, dose response, biochemical, wildtype, multiplex bead flow cytometry (AID 1336; call rule not given here).
Assay [5] has as its target Ras-related C3 botulinum toxin substrate 1 (Homo sapiens) (UniProt P63000). Description: wildtype Rac1 GTP binding inhibitors, dose response, biochemical, multiplex bead flow cytometry (AID 1340;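 active = dose curve with midpoint inside tested range, moderate steepness, plateau gap beyond fit error, low compound glow and bead-link interference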). The conditions noted are these: GST-Rac1 beads, Bodipy-FL-GTP binding; at 100 µM (top of the series) unless noted.
Assay [6] has as its target GTPase HRas (Homo sapiens) (UniProt P01112). Description: activated Ras mutant GTP binding inhibitors, dose response, biochemical, multiplex bead flow cytometry (AID 1341;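 active = dose-response curve with midpoint inside the tested range, moderate steepness, significant amplitude and little compound fluorescence or bead-attachment interference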;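 also: GST-tagged constitutively activated Ras mutant immobilized on beads and multiplexed with other GTPases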).
Assay [7] has as its target Regulator of G-protein signaling 16 (Homo sapiens) (UniProt O15492). Nature of the assay: modulators of RGS–Galpha-o binding, primary screen, biochemical, multiplexed beads, flow cytometry, RGS4/7/8/16/19 (AID 1504).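 Also: fluorescently labeled Galpha-o bound to GDP with aluminium fluoride binding biotinylated RGS beads.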 The conditions noted are these: multiplexed bead flow cytometry, measured here: RGS16 interaction, at 10 µM.
Assay [8] deals with Regulator of G-protein signaling 19 (Homo sapiens) (UniProt P49795). Described as above. Particulars: multiplexed bead flow cytometry, measured here: RGS19 interaction, at 10 µM.
Assay [9] addresses Regulator of G-protein signaling 7 (Homo sapiens) (UniProt P49802). The assay is described as above. Particulars: multiplexed bead flow cytometry, measured here: RGS7 interaction, at 10 µM.
In assay [10] the target is Regulator of G-protein signaling 8 (Homo sapiens) (UniProt P57771). Described as above. Particulars: multiplexed bead flow cytometry, measured here: RGS8 interaction, at 10 µM.
Assay [11] in a line: RPL19A-GFP modulators, yeast TOR pathway, confirmation, cell-based, S. cerevisiae, flow cytometry, cherry picks, mother/daughter gates (AID 2270;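 active = GFP response below 50% of the DMSO control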). Particulars: S. cerevisiae RPL19A-GFP strain, 3 h, at 10 µM, stronger effect = lower value, 100 = same GFP as DMSO wells.
The nature of assay [12]: LAP4-GFP expression modulators in yeast, confirmation, cell-based, cherry picks, flow cytometry, mother/daughter gates (AID 2271;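 active = GFP response above 150% of the DMSO control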;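 also: ratio of sample to DMSO plate mean so 100% equals DMSO level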). Particulars: S. cerevisiae LAP4-GFP strain, 3 h, at 10 µM, stronger effect = higher value, 100 means same as DMSO control.
Assay [13] can be described thus: modulators of MEP2-GFP levels in yeast, confirmation, S. cerevisiae, flow cytometry GFP, cherry picks (AID 2272;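 active = GFP response above 150% of the DMSO control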;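 also: ratio of well signal to plate DMSO mean so 100% equals DMSO level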). The conditions noted are these: S. cerevisiae MEP2-GFP strain, 3 h, at 10 µM, stronger effect = higher value.
Assay [14] is described as follows: AGP1-GFP expression modulators, hit retest, confirmation, cell-based, flow cytometry, S. cerevisiae, cherry picks (AID 2273).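 Also: median GFP channel fluorescence over the whole cell population gate.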 Particulars: S. cerevisiae AGP1-GFP strain, 3 h, at 10 µM.
A short description of assay [15]: modulators of CIT2-GFP expression in yeast, confirmation, S. cerevisiae, GFP fusion, cherry picks, mother/daughter gates (AID 2274). The conditions noted are these: S. cerevisiae CIT2-GFP strain, flow cytometry, 3 h, at 10 µM, stronger effect = higher value.
Assay [16] is described as follows: compound autofluorescence in yeast s288c, dose response, artefact control for yeast TOR pathway GFP screen, s288c strain (AID 2757;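 active = fluorescence span over the dose series, or activity score, above about 33, limit read from the data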;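 also: thousands of bead-calibrated equivalent soluble fluorophore molecules from median cell fluorescence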). Particulars: S. cerevisiae s288c, 520 nm autofluorescence, flow cytometry, 3 h; at 33 µM; stronger effect = higher value; zero means same as solvent-only cells.
The mark [17] stands for this setting: measured here: daughter cell gate.
[18] abbreviates: measured here: mother cell gate.
[19] abbreviates: measured here: daughter cell gate response.
[20] abbreviates: measured here: mother cell gate response.

For the molecule `CN(c1ccccc1)c1ccc(/C=c2\s/c(=C(/C#N)C(=O)C(C)(C)C)n(Cc3ccco3)c2=O)cc1`, the outcome in assay [1], in [4] and in assay [6] was inactive. In addition, the fluorescence, percent of control (lower = inhibition) in assay [2] came out at 160%. Further, the GTP binding, percent of control in assay [3] amounted to 157%. In assay [5], this molecule came in with a GTP binding signal, raw median fluorescence (lower = inhibition) (MCF (arbitrary fluorescence units)) of 180. Besides, the RGS16–Galpha-o binding response in assay [7] is 551%. The molecule also gave an RGS19–Galpha-o binding response in assay [8] of 4650%. Further, the RGS7–Galpha-o binding response in assay [9] is 421%. In assay [10], this molecule gave an RGS8–Galpha-o binding response of 134%. Further, the GFP response vs DMSO was 118% (inactive) in assay [11], 118% in assay [11] (setting [17]), 116% in assay [11] (setting [18]) and 309% (active) in assay [13]. Also, the GFP response relative to DMSO in assay [12] was 235% (active); in [12] (setting [19]), 240%; in [12] (setting [20]), 231%. For the same molecule, the GFP response, % of DMSO in [14] is 126% (inactive); in assay [15] it was 231% (active); in [15] (setting [17]), 229%; in assay [15] (setting [18]), 230%. Also, in [16], the fluorescence change (kMESF span) is 19.9 (inactive).
For `N=c1c(C(=O)NCc2ccco2)cc2c(=O)n3ccccc3nc2n1CCc1ccccc1`, the molecule was called inactive in assay [1], in assay [4] and in assay [6]. Moreover, in assay [2], the fluorescence, percent of control (lower = inhibition) came out at 28.7%. In assay [3], this molecule came in with a GTP binding, percent of control of 40.3%. Besides, in [5], the GTP binding signal, raw median fluorescence (lower = inhibition) (MCF (arbitrary fluorescence units)) stood at 96.5. Besides, the GFP response vs DMSO is 96.8% (inactive) in assay [11], 96.4% in [11] (setting [17]), 95.8% in assay [11] (setting [18]) and 100% (inactive) in [13]. For the same molecule, the GFP response relative to DMSO in assay [12] is 99.2% (inactive); in assay [12] (setting [19]), 99.2%; in [12] (setting [20]), 90.8%. In addition, the GFP response, % of DMSO is 97% (inactive) in assay [14], 96.9% (inactive) in assay [15], 95.4% in assay [15] (setting [17]) and 91.4% in assay [15] (setting [18]).
